Where “and” joins values, the source holds several entries; their conditions need not be identical. Equal entries are not always repeated. Results filed as inconclusive are left out. Where a structure was tested more than once in an assay, its records may differ in their call. Calls of active or inactive are those of the source. Unless noted, calls come from the whole dose curve.

The nature of assay [1]: Nuclear factor erythroid 2-related factor 2/antioxidant responsive element (Nrf2/ARE) small molecule agonists: qHTS cell viability counter screen in human keratinocytes (AID 1919968; active = well fitted curve in the direction sought with a large enough effect in the repeat runs; an effect the other way counts as inactive or inconclusive; note: nearly all actives have a fitted effect of over 55% in size; note: potency is the fitted concentration of half-maximal effect). A digest of the protocol: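 Fluorescence read-out from CellTiter-Fluor after 1 h at 37 C. Wells held HaCaT-derived ARE-luciferase reporter cells (1,500/well) treated 23 h with DMSO-dissolved compounds. Run in the same wells as the luciferase agonist read.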
A general note: qHTS replaces the single test concentration by a dilution series.

Assay [2] in a line: Nuclear factor erythroid 2-related factor 2/antioxidant responsive element (Nrf2/ARE) small molecule agonists: luciferase reporter gene qHTS assay in human keratinocytes (AID 1919969). Note: nearly all actives have a fitted effect of over 35% in size.
Assay [3] has as its target Gonadotropin-releasing hormone receptor (Homo sapiens) (UniProt P30968). Briefly: Human gonadotropin-releasing hormone receptor (GnRHR) small molecule agonists, calcium flux assay in GnRHR-HEK293 cells (AID 1920063). Note: nearly all actives have a fitted effect of over 35% in size. In outline: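 Calcium-dye fluorescence, Ex/Em=480/540, recorded every 1 sec over 3 min after compound addition to GnRHR-HEK293 cells. Cells had been seeded 18 hours earlier and dye-loaded for 1 hour at 37 C. Fifteen concentrations, triplicates.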
A general note: A change in cytosolic calcium serves as a functional read-out for many receptors and channels.

Assay [4] addresses KiSS-1 receptor (Homo sapiens) (UniProt Q969F8). In words: Human kisspeptin (KISS1R) small molecule agonists, calcium flux assay in KISS1R-HEK293 cells (AID 1920064; active = well fitted curve in the direction sought with a large enough effect in the repeat runs; an effect the other way counts as inactive or inconclusive). A digest of the protocol: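 Calcium flux read-out: kinetic fluorescence at Ex/Em=480/540, 1 s intervals over 3 min, after pin-tool compound addition to dye-loaded KISS1R-HEK293 cells. Fifteen concentrations, triplicates.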

The nature of assay [5]: G protein-coupled receptor (GPCR) small molecule agonists, calcium flux assay: HEK293 wild type cell line counter screen (AID 1920065). In outline:
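Agonist mode; 18 h seeding at 37 C, 1 h dye load at 37 C; compounds pinned from DMSO, ATP as positive control; kinetic fluorescence 480/540 nm, 3 min, 1 s reads; 15 concentrations, triplicate.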

A short description of assay [6]: p53 small molecule agonists, cell-based qHTS assay with human liver microsomes: qHTS cell viability counter screen (AID 1963579). Note: nearly all actives have a fitted effect of over 45% in size. A digest of the protocol:
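In this multiplexed counter screen, the reporter plates were subsequently treated with CellTiter-Glo so that cell viability, reflected by luminescence, could be recorded for p53RE-bla cells dosed 16 h with compounds under microsomal activation (HLM and NADPH).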

Assay [7] can be described thus: p53 small molecule agonists, cell-based qHTS assay with rat liver microsomes: qHTS cell viability counter screen (AID 1963580). Note: nearly all actives have a fitted effect of over 45% in size. A digest of the protocol:
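After the beta-lactamase ratio was read, CellTiter-Glo was added to the same wells and luminescence measured at 30 min; cells had been treated 16 h at 37 C with compounds, rat liver microsomes and NADPH (0.5 mg/mL final each).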

Assay [8] in a line: p53 small molecule agonists, cell-based qHTS assay: qHTS cell viability counter screen (AID 1963581). Note: nearly all actives have a fitted effect of over 45% in size. A digest of the protocol: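 Cytotoxicity read-out: ATP-based luminescence (CellTiter-Glo, 30 min RT) measured in the same wells as the p53 reporter assay, HCT-116 p53RE-bla cells, 16 h compound exposure at 37 C.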
Assay [9] has as its target 5-hydroxytryptamine receptor 2A (Homo sapiens) (UniProt P28223). Briefly: 5-hydroxytryptamine receptor 2A (HTR2A) small molecule agonists, cell-based qHTS assay (AID 1963587). Note: nearly all actives have a fitted effect of over 30% in size. In outline:
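CHO cells stably expressing human HTR2A, plated 18 h, loaded with calcium dye 1 h at 37 C. Agonist mode: compounds added and intracellular calcium fluorescence recorded kinetically for 2 min at 1 sec intervals.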

The target of assay [10] is Muscarinic acetylcholine receptor M1 (Homo sapiens) (UniProt P11229). In words: Cholinergic receptor muscarinic 1 (CHRM1) small molecule antagonists, cell-based qHTS assay (AID 1963588). Note: nearly all actives have a fitted effect of over 40% in size. A digest of the protocol:
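Compounds were tested at 15 concentrations in three independent runs. Dye-loaded CHRM1-CHO cells were exposed 5 min at room temperature before stimulation by acetylcholine added at 50nM. Intracellular calcium was read kinetically on FDSS for 3 min.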

Assay [11] has the same target. In words: Cholinergic receptor muscarinic 1 (CHRM1) small molecule agonists, cell-based qHTS assay (AID 1963589). Note: nearly all actives have a fitted effect of over 35% in size. In outline:
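Calcium flux read-out: kinetic fluorescence at 1 sec intervals after pin-tool compound addition to dye-loaded CHRM1-CHO cells (human M1). Agonist mode; 15 concentrations tested in triplicate independent runs.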

Assay [12] can be described thus: cAMP Responsive Elements (CRE) small molecule agonists, cell-based qHTS assay (AID 1963590). A digest of the protocol:
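Beta-lactamase reporter readout: LiveBLAzer B/G FRET substrate, 2 h at room temperature, added after 3 h compound treatment of CRE-bla HEK 293T cells at 37 C/5% CO2.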

A short description of assay [13]: cAMP Responsive Elements (CRE) small molecule antagonists, cell-based qHTS assay (AID 1963591; active = well fitted inhibition curve with a large enough effect in the signal ratio in the repeat runs, not every such curve was filed as active; the % refers to the signal ratio). A digest of the protocol:
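HEK293T CRE-bla; 18 h preincubation; compound pin-transfer; NKH477 0.25 uM final, 3 h, 37 C; LiveBLAzer FRET substrate 2 h RT.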

In assay [14] the target is Beta-2 adrenergic receptor (Homo sapiens) (UniProt P07550). In words: Adrenergic beta2 receptor (ADRB2) small molecule antagonists, cell-based qHTS assay (AID 1963592). Note: series mostly up to about 92 µM; nearly all actives have a fitted effect of over 50% in size. A digest of the protocol:
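Assay format: CHO-ADRB2 cells, 18-20hr seeding at 37C/5% CO2, then compound plus 1nM isoproterenol agonist mix for 0.5hr RT. Homogeneous time-resolved fluorescence cAMP detection after 1hr, expressed as 665/615 nm ratio.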

Assay [15] has the same target. In words: Adrenergic beta2 receptor (ADRB2) small molecule agonists, cell-based qHTS assay (AID 1963593).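 Note: CHO cells stably overexpressing human ADRB2.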 In outline: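 CHO cells stably over-expressing ADRB2 were plated overnight at 37C, then dosed with compounds plus a stimulation mix containing 100uM IBMX and 25uM Ro-20-1724 for 0.5hr at room temperature. cAMP was measured by HTRF competition, 1hr.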
The target in assay [16] is D(2) dopamine receptor (Homo sapiens) (UniProt P14416). In words: Dopamine D2 receptor (DRD2) small molecule agonists, cell-based qHTS assay (AID 1963594). Note: nearly all actives have a fitted effect of over 35% in size. In outline: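 HEK293 cells stably expressing human DRD2, pre-treated with PDE inhibitor Ro20-1724 (0.1 mM final) and compound 10 min at room temperature, then stimulated with NKH477 (200nM […]) for 30 min. cAMP read by HTRF (665/620 nm).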

The target is the same in assay [17]. Briefly: Dopamine D2 receptor (DRD2) small molecule antagonists, cell-based qHTS assay (AID 1963595; active = well fitted inhibition curve with a large enough effect in the signal ratio in the repeat runs, with a control signal flat; the % refers to the signal ratio). In outline:
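HTRF cAMP read-out at 665 and 620 nm emission (340 nm excitation). Antagonist mode: compounds were tested against 12 nM quinpirole in DRD2-HEK293 cells, with 200 nM NKH477 raising cAMP and 0.1 mM Ro20-1724 blocking its breakdown.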

Assay [18] addresses 5-hydroxytryptamine receptor 2A (Homo sapiens) (UniProt P28223). Briefly: 5-hydroxytryptamine receptor 2A (HTR2A) small molecule antagonists, cell-based qHTS assay (AID 1963586). Note: nearly all actives have a fitted effect of over 45% in size. In outline: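 CHO cells stably expressing human HTR2A were plated for 18 h at 37 C, then loaded with calcium dye for 1 h. Compounds were preincubated 5 min at room temperature before DOI (4 nM solution) was added. Kinetic fluorescence was read for 3 min.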

Sequence of Muscarinic acetylcholine receptor M1 (Homo sapiens) (P11229 whole entry, looked up): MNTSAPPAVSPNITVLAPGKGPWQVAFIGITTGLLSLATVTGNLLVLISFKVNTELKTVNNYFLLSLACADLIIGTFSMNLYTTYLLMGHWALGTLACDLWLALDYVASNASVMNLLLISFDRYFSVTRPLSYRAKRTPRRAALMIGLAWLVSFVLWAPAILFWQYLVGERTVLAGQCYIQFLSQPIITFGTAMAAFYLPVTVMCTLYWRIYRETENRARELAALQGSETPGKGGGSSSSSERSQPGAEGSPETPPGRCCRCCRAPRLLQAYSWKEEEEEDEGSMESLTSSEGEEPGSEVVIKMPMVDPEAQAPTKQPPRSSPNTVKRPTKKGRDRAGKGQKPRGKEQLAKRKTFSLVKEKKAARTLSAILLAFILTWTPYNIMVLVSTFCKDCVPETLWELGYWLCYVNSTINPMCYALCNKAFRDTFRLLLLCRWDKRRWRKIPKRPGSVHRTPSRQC
Sequence of KiSS-1 receptor (Homo sapiens) (Q969F8 whole entry, looked up): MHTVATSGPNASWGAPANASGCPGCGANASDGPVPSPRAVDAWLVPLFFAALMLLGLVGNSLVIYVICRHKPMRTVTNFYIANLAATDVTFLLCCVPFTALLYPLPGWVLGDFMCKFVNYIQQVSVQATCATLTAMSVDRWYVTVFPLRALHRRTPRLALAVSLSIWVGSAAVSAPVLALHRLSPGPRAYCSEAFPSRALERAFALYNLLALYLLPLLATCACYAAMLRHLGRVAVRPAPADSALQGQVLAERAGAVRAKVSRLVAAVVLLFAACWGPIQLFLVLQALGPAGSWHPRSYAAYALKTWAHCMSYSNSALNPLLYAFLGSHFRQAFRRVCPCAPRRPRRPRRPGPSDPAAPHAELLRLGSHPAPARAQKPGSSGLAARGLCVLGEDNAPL
Sequence of D(2) dopamine receptor (Homo sapiens) (P14416 whole entry, looked up): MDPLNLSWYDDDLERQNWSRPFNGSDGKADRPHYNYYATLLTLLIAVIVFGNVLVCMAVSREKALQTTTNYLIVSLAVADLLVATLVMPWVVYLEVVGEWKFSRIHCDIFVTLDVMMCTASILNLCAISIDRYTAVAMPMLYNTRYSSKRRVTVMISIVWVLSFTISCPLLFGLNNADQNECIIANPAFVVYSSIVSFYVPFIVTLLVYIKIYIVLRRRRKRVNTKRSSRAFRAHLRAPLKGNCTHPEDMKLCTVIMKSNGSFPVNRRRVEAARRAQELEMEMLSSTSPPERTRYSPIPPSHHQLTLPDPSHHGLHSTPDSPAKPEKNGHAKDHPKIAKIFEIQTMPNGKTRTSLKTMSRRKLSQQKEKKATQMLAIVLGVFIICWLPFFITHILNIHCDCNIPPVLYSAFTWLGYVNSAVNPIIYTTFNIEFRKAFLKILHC
Sequence of Gonadotropin-releasing hormone receptor (Homo sapiens) (P30968 whole entry, looked up): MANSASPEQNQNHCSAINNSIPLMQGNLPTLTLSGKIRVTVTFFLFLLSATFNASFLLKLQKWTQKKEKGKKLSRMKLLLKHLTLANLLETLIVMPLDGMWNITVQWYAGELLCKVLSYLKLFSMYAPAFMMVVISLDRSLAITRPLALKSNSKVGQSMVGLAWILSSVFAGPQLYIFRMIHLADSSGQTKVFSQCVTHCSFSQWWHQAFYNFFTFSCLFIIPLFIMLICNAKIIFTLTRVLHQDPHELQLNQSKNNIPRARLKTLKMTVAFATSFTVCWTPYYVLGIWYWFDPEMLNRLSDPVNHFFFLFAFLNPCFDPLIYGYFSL
Sequence of Beta-2 adrenergic receptor (Homo sapiens) (P07550 whole entry, looked up): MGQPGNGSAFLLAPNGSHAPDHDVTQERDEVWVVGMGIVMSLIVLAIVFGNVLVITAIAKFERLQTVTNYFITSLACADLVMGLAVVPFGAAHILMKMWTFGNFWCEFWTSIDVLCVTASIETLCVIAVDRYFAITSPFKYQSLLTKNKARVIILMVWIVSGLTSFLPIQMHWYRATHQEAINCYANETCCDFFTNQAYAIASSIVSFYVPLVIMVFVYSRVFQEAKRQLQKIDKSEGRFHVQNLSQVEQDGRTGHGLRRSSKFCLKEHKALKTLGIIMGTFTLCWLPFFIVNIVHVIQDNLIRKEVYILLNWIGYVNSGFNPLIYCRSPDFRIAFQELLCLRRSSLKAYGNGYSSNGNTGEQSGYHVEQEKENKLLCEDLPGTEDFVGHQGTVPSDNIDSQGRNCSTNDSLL
Sequence of 5-hydroxytryptamine receptor 2A (Homo sapiens) (P28223 whole entry, looked up): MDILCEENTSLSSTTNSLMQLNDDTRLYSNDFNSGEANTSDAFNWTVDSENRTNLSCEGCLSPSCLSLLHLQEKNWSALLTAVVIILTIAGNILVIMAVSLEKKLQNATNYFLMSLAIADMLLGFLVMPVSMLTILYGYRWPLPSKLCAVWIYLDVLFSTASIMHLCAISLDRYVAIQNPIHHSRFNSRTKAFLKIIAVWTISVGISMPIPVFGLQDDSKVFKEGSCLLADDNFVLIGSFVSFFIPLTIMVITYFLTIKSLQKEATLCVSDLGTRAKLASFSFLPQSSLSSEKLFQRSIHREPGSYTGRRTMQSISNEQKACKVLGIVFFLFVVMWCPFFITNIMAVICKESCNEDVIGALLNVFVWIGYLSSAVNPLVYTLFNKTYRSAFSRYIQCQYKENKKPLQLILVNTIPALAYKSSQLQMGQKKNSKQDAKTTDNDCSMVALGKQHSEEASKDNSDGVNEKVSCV

Take `F[B-](F)(F)F`: the Potency entry in assay [1] was “inactive and 31.1 µM (active)”. Besides, the Potency result in [2], in assay [3], in assay [4], in assay [5], in assay [6] and in assay [7] was “inactive” in each case. In addition, the Potency entry in assay [8], in [9], in assay [10], in assay [11], in assay [12] and in assay [13] was “inactive” each time. Moreover, the Potency result in assay [14], in [15], in assay [16] and in assay [17] was “inactive” in each case.
Turning to `Cc1occc(=O)c1O`, the Potency result in [1], in assay [2], in assay [3], in assay [4], in assay [5] and in [6] was “inactive” each time. Besides, the Potency entry in [7], in [8], in assay [9], in assay [10], in assay [11] and in [12] was “inactive” in each case. The Potency result in [13], in assay [14], in [15], in assay [16] and in assay [17] was “inactive” each time.
Consider `O=c1[nH]cnc2c1ncn2[C@H]1CC[C@@H](CO)O1`, for which the Potency entry in assay [1], in [2], in assay [3], in assay [4], in assay [5] and in assay [6] was “inactive” each time. The Potency result in assay [7], in assay [8], in assay [12], in [13], in [14] and in assay [15] was “inactive” each time. The Potency result in assay [16] and in assay [17] was “inactive” throughout.
In the case of `OC1C(O)C(O)C(O)C(O)C1O` (configuration not stated), the Potency result in assay [1], in [2], in [3], in [4], in [5] and in [6] was “inactive” in each case. The Potency entry in assay [7], in [8], in assay [18], in [9], in assay [10] and in assay [11] was “inactive” in each case. Moreover, the Potency result in [12], in assay [13], in assay [14], in assay [15] and in [16] was “inactive” in each case.
Take `CC1(C)OC[C@@H]2O[C@@]3(C(=O)O)OC(C)(C)O[C@H]3[C@@H]2O1`: the Potency entry in [1], in assay [2], in assay [3], in assay [4], in assay [5] and in assay [6] was “inactive” each time. Also, the Potency result in [7], in assay [8], in [18], in assay [9], in assay [10] and in assay [11] was “inactive” each time. Moreover, the Potency entry in assay [12], in assay [13], in [14], in assay [15] and in assay [16] was “inactive” each time.
`O=C(O)[C@H](O)[C@@H](O)[C@H](O)[C@H](O)CO`: the Potency result in assay [1], in assay [2], in assay [3], in [4], in assay [5] and in [6] was “inactive” each time. Also, the Potency entry in assay [7], in [8], in [18], in assay [9], in assay [10] and in [11] was “inactive” each time. The Potency result in assay [12], in [13], in assay [14], in [16] and in assay [17] was “inactive” in each case.
Turning to `C1CCCNCC1`, the Potency result in assay [1], in [2], in assay [3], in assay [4], in [5] and in assay [6] was “inactive” each time. Also, the Potency entry in assay [7], in assay [8], in assay [18], in assay [9], in [10] and in assay [11] was “inactive” each time. Besides, the Potency entry in [12], in assay [13], in assay [14], in [15] and in [17] was “inactive” each time.
As to `CCCCC(C=O)CC` (configuration not stated), the Potency result in assay [1], in assay [2], in [3], in assay [4], in assay [5] and in [6] was “inactive” in each case. For the same compound, the Potency entry in [7], in [8], in assay [18], in assay [9], in assay [10] and in assay [11] was “inactive” throughout. Moreover, the Potency result in [12], in [13], in assay [16] and in assay [17] was “inactive” each time.

(Values after PubChem BioAssay (Tox21).)
